# This is a sample that favours compounds with a hit; in the whole collection about 1.6% have one here.
# KCNQ2 enhance: potentiators of rat KCNQ2 potassium channel | O88943 | CHO-K1 KCNQ2, FluxOR thallium flux fluorescence; active compounds read high | B-score at 10 µM | 0.54% of 310,000 active;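 active = fluorescence ratio B-score at least 3 SD of library B-scores, with initial fluorescence B-score within 3 of them, cut at about 5.3 in these data; same plate scores as AID 2156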;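 also: B-score of peak minus minimum over baseline fluorescence ratio after K+ and Tl+ stimulus; positive B-score means potentiation of KCNQ2 with more thallium influx and brighter signal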
# KCNQ2 inh: blocks the rat KCNQ2 potassium channel | O88943 | CHO-K1 KCNQ2, FluxOR thallium flux, 20 min; active compounds read low | 1.1% of 310,000 active | B-score at 10 µM;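 active = fluorescence ratio B-score at most minus 3 library SDs, with starting brightness B-score within 2 library SDs, cut at about -5.5 in these data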
# Kir21 confirm: confirmation of mouse Kir2.1 potassium channel inhibitors; AID 2032; 41% of 2,300 active; shares compounds with KCNQ2 enhance; Kir2.1-expressing cells, FluxOR thallium flux fluorescence; active compounds read low; Tl flux remaining, % of negative control (active compounds read low), % at 10 µM;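 active = Primary-screen hit whose thallium flux fell at least 3 control SD below untreated wells in both duplicates, with normal baseline fluorescence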;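 also: 0% = blank wells without stimulus and 100% = stimulated no-compound controls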
# HEK293 ctr: parental HEK293 activity in Kir2.1 inhibitor counter-screen | FluxOR signal as % of negative control (100 = no effect), % at 10 µM | parental HEK293 cells, FluxOR thallium flux fluorescence; 0% = unstimulated blank wells | 19% of 2,300 active | AID 2105 | shares compounds with KCNQ2 enhance;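 active = dye signal at least 3 control SD above or below untreated wells in both duplicates, raw fluorescence within 3, either direction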;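 also: percent is based on the flux ratio of peak minus minimum fluorescence over baseline F0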
# CHO-K1 ctr: alters thallium flux in parental CHO-K1 cells, KCNQ2 counter-screen; shares compounds with KCNQ2 enhance; FluxOR thallium flux fluorescence; zero = vehicle mean+3SD, 100% = vehicle-minus-blank window; activity increase over 3SD of controls, % at 10 µM; 43% of 1,200 active;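 active = signal rise of at least 3 SD above the untreated control mean, in both duplicate wells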;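 also: counter screen of KCNQ2 potentiator hits so any rise reflects channel-independent effects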
# KCNQ1 sel pot: human KCNQ1 counter-target activity of KCNQ2 potentiators. AID 2283. shares compounds with KCNQ2 enhance. 28% of 1,200 active. activation over 3SD threshold, % at 10 µM. CHO KCNQ1 stable, FluxOR thallium flux fluorescence; beyond 3SD, as % of vehicle-control signal;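 active = fluorescence ratio rise of at least 3 SD of vehicle wells above their mean, in both replicate wells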;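 also: 0% = vehicle mean plus 3 SD and 100% = vehicle minus unstimulated blank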
# KCNQ2 pot conf: confirmation of rat KCNQ2 potassium channel potentiators | potentiation, less the hit threshold, % at 10 µM | CHO-KCNQ2 cells, FluxOR thallium flux fluorescence | 68% of 1,200 active | shares compounds with KCNQ2 enhance;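 active = fluorescence ratio rising 3 SD or more over the vehicle control mean in both replicates, plus primary screen hit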;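 also: peak minus minimum thallium fluorescence divided by baseline after K/Tl stimulus; 0% = vehicle mean plus 3 SD and 100% = vehicle minus unstimulated blank difference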
# Kir2-1 sel: selectivity of KCNQ2 potentiators: effect on mouse Kir2.1; shares compounds with KCNQ2 enhance; HEK293 Kir2.1, FluxOR thallium flux fluorescence; activity over 3SD threshold, % at 10 µM; 2% of 1,200 active;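 active = fluorescence ratio rise of at least 3 SD above the vehicle-control mean, seen in both replicates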;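 also: 0% = vehicle mean plus 3 SD and 100% = vehicle minus no-stimulus blank window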
# KCNQ2 W236L pot: rat KCNQ2 W236L mutant potentiation by KCNQ2 potentiators; current increase over 3SD of negative controls (%), active compounds read high, % at 25 µM; CHO KCNQ2-W236L, automated patch clamp current; 10% of 940 active; shares compounds with KCNQ2 enhance; AID 2558;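 active = current increase at least 3 SD of the untreated controls above them in both duplicate recordings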
# Target sequence (O88943 whole entry W236L, looked up): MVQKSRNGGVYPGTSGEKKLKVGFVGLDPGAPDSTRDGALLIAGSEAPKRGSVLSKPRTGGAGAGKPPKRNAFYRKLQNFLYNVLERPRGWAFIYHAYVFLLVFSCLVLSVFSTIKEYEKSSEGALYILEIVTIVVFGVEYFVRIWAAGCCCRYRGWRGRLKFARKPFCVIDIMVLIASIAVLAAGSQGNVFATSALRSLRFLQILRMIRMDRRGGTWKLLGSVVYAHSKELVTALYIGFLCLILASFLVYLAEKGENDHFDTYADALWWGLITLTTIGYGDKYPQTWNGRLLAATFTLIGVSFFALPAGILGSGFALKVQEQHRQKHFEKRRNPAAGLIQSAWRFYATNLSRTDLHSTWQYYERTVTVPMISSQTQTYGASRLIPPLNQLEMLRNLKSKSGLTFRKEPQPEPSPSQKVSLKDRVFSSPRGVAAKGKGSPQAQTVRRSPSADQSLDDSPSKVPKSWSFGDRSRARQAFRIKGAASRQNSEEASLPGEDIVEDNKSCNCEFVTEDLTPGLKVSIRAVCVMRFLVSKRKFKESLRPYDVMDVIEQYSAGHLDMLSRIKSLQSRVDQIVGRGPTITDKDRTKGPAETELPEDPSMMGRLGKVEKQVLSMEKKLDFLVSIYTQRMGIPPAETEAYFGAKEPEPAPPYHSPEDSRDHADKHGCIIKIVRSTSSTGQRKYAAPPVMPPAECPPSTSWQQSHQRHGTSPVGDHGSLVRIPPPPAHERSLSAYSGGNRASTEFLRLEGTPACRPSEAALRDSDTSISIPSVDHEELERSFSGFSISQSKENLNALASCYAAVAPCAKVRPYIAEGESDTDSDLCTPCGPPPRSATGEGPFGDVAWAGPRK
# An asterisk follows results filed as active; i = inactive; / = no result shown.
SMILES,KCNQ2 enhance,KCNQ2 inh,Kir21 confirm,HEK293 ctr,others
COc1ccc(N(C)S(=O)(=O)c2cccc(C(=O)NC3CCCCCC3)c2)cc1,/,i,/,/,
CC(=O)c1ccc(S(=O)(=O)N(C)CCCC(=O)N(C)Cc2c(F)cccc2Cl)cc1,/,i,/,/,
COc1ccc(CNCCC(c2ccccc2)c2ccc3c(c2)OCO3)cc1 (configuration not stated),/,i,/,/,
Cc1cccc2c1cnn2C(=O)Nc1ccccc1Cl,0.23,i,/,/,
CN(C)c1ccc(C(=O)c2ccccc2C(=O)O)c(O)c1,0.86,i,/,/,
Cc1ccc(C(=O)NC(C)c2ccc(C)c(C)c2)s1 (configuration not stated),12*,i,i,i,CHO-K1 ctr=-3;KCNQ1 sel pot=30*;KCNQ2 pot conf=27*;Kir2-1 sel=-46;KCNQ2 W236L pot=i
CCn1nc(NC(=O)c2ccccn2)c2cc3cc(C)ccc3nc21,1.1,i,/,/,
CC(c1ccon1)N(C)Cc1cn(C)nc1-c1cccc(Cl)c1 (configuration not stated),0.08,i,/,/,
CCOc1ncccc1C(=O)NCCc1ccc(Cl)cc1,/,i,/,/,
CCOc1ccccc1C(=O)N[C@H](C(=O)OCc1cc(=O)oc2cc(C)ccc12)C(C)C,/,i,/,/,
COc1ccc(/C=C2/SC(=O)N(CCC(=O)Nc3ccc(C)cc3)C2=O)cc1OC,0.85,i,/,/,
O=c1c(Cc2c(F)cccc2Cl)c(O)ccn1CCCN1CCOCC1,0.58,i,/,/,
Cc1ccoc1C(=O)Nc1ccc2ccccc2c1,19*,i,i,i,CHO-K1 ctr=49*;KCNQ1 sel pot=-17;KCNQ2 pot conf=75*;Kir2-1 sel=-18;KCNQ2 W236L pot=i
CSCCC(NC(=O)c1ccccc1Cl)C(=O)NNC(=O)c1ccncc1 (configuration not stated),/,i,/,/,
CCOC(=O)CSC1=C(C#N)C(c2ccc(Cl)cc2)CC(=O)N1 (configuration not stated),0.03,i,47%*,i,
CNC(=O)N(O)C1N(/N=C/c2ccc(SC)cc2)C(=S)SC1(C)C (configuration not stated),/,i,/,/,
COc1ccc(C(=O)NC(=S)N2CCC(C)CC2)cc1Br,6.5*,i,i,247%*,CHO-K1 ctr=-14;KCNQ1 sel pot=-15;KCNQ2 pot conf=-2;Kir2-1 sel=-38;KCNQ2 W236L pot=i
O=C(c1ccco1)[C@@H]1[C@@H]2C(=O)N(c3ccccc3)C(=O)[C@@H]2C2c3ccccc3C=CN21 (some centres not stated),/,i,/,/,
CSc1ccc(NC(=O)NCCCN2CCC(Cc3ccccc3)CC2)cc1,/,i,64%*,i,
Cc1cccc(C)c1OCC(=O)NNC(=O)CCNC(=O)c1ccco1,1.2,i,/,/,
COc1ccc(NC(=O)CC23CC4CC(CC(Br)(C4)C2)C3)c(OC)c1,16*,i,i,i,CHO-K1 ctr=-1;KCNQ1 sel pot=2.8*;KCNQ2 pot conf=72*;Kir2-1 sel=-30;KCNQ2 W236L pot=i
Cc1nn(-c2ccccc2)c(Cl)c1/C=C1\SC(=S)NC1=O,13*,i,i,412%*,CHO-K1 ctr=-1;KCNQ1 sel pot=-14;KCNQ2 pot conf=215*;Kir2-1 sel=-13;KCNQ2 W236L pot=i
CCOc1ccc(S(=O)(=O)N2CCCC(C(=O)NCc3cccnc3)C2)cc1Cl (configuration not stated),0.14,i,/,/,
COc1ccc(OCC(=O)NCCNC(=O)c2cccnc2)cc1,0.17,i,/,/,
Cc1ccc(S(=O)(=O)N(C)c2ccc(C(=O)Nc3c(C)n(C)n(-c4ccccc4)c3=O)cc2)cc1,/,i,/,/,
SMILES,KCNQ2 enhance,KCNQ2 inh,Kir21 confirm,HEK293 ctr,others
O=C(CCC1CCCC1)NNC(=O)c1cccc(Cl)c1,6.1*,i,i,i,CHO-K1 ctr=106*;KCNQ1 sel pot=-18;KCNQ2 pot conf=15*;Kir2-1 sel=-11;KCNQ2 W236L pot=i
Cc1ccc(OCc2ccc(C(=O)NN)o2)cc1C,/,i,/,/,
COc1ccc(C(=O)CSc2nc(C(C)(C)C)nc3ccccc23)cc1,13*,i,/,/,CHO-K1 ctr=-7;KCNQ1 sel pot=60*;KCNQ2 pot conf=20*;Kir2-1 sel=-51;KCNQ2 W236L pot=i
C=CCn1c(=S)[nH]c2scc(-c3cccs3)c2c1=O,25*,i,i,512%*,CHO-K1 ctr=12*;KCNQ1 sel pot=-13;KCNQ2 pot conf=106*;Kir2-1 sel=-3;KCNQ2 W236L pot=i
Cn1c(SCCC#N)nnc1-c1ccc(F)cc1,0.45,i,/,/,
O=C(CC12CC3CC(CC(Br)(C3)C1)C2)NC1CCCC1,/,i,/,/,
COc1ccccc1Nc1nc(NCC2CCCO2)c2ccccc2n1 (configuration not stated),/,i,28%*,i,
Cc1ccc(C(=O)N/C(=C\c2cccs2)c2nc3ccccc3[nH]2)cc1,/,i,/,/,
O=C(Nc1cccnc1)c1ccc(Cl)c(Cl)c1,8.1*,i,i,i,CHO-K1 ctr=18*;KCNQ1 sel pot=-6;KCNQ2 pot conf=21*;Kir2-1 sel=-32;KCNQ2 W236L pot=11%*
CC1(C)CC1C(=O)Nc1ccc([N+](=O)[O-])cc1Br (configuration not stated),1.4,i,/,/,
CC(C)(CCl)C(=O)Nc1ccnc(-c2ccncc2)n1,1.1,i,/,/,
O=C(c1ccco1)N1CCN(c2ncnc3c(-c4ccc(Cl)cc4)nsc23)CC1,0.37,i,/,/,
CCCCCCCCCCCNC(=O)c1ccoc1C,13*,i,/,/,CHO-K1 ctr=-20;KCNQ1 sel pot=66*;KCNQ2 pot conf=37*;Kir2-1 sel=-64;KCNQ2 W236L pot=i
CCCCc1nc(SCC(=O)N2CCOCC2)c2c(=O)n(C)c(=O)n(C)c2n1,5.4*,i,i,i,CHO-K1 ctr=-4;KCNQ1 sel pot=57*;KCNQ2 pot conf=9.8*;Kir2-1 sel=-28;KCNQ2 W236L pot=i
CCc1nc(C)cn1S(=O)(=O)c1cc(Cl)c(OC)cc1Cl,0.58,i,58%*,i,
COc1ccc(CC(=O)Nc2cccnc2)cc1,/,i,/,/,
Cc1nc(SCC(=O)Nc2ccc(Cl)cc2[N+](=O)[O-])nc(C)c1C,/,i,/,/,
CCCC(c1nnnn1C(C)(C)CC)N1CCN(C(=O)c2ccco2)CC1 (configuration not stated),0.93,i,/,/,
COc1ccc(-c2cc3nc4c(c(N5CCC6(CC5)OCCO6)n3n2)CCC4)cc1,/,i,/,/,
CC(C)C(=O)N1CCN(c2ccccc2NC(=S)NC(=O)c2ccco2)CC1,0.68,i,/,/,
CC(=O)C(Cc1ccccc1)(Cc1ccccc1)C(C)=O,0.24,i,/,/,
Cc1ccc(C(=O)NNC(=O)c2ccc3ncccc3c2)cc1,0.55,i,/,/,
Cc1ccc(OCCNC(=O)c2ccc3ccccc3n2)cc1,/,i,/,/,
Cc1ccc(NC(=O)Cc2ccc3c(c2)OCCO3)cc1S(=O)(=O)N1CCCCC1,0.62,i,/,/,
Nc1nc(C2CCOCC2)cs1,/,i,/,/,
COc1cc(NC(=O)NCC2CCN(Cc3ccccc3F)CC2)cc(OC)c1,0.99,i,/,/,
O=C(CCCN1C(=O)c2cccc3cccc(c23)C1=O)Nc1nccs1,0.04,i,/,/,
COC(=O)/C(=C\c1cc(OC)c(OC)c(OC)c1)c1nc2ccccc2[nH]1,/,i,/,/,

# Screening data from PubChem BioAssay.
